Measurements published in ChEMBL document CHEMBL3988442, “University of Dundee, Small-Polar-MMV Screening Library” (2021).
In all, about 85,000 compounds went through this assay and about 440 (0.52%) showed an effect of 50% or more. The entries come from a sample that favours strong results as a whole.

Experiment: In vitro enzyme assay to detect hydrolysis of chlorophenol red-beta-D-[…] directly proportional to the number of Toxoplasma stably expressing beta-galactosidase
Type: functional, organism-based, Toxoplasma gondii
Design: scale not given: in the data most compounds retested in dose-response had high values

Structure (SMILES)	Percent Effect (50 µM) [%]	Percent Effect (10 µM) [%]
O=C1CCc2ccccc2N1Cc1ncccn1	0.3291	–
Cc1c(Cl)cccc1NC(=O)CSc1nnc[nH]1	-6.056	–
Cc1c(S(=O)(=O)Nc2cccc(F)c2)cnn1C	-8.725	–
CC1Cc2ccccc2N1C(=O)c1ccccn1 (centres undefined)	2.942	–
N#CCC(=O)Nc1ccccc1I	0.5556	–
O=C1CNCN1Cc1ccccc1	2.533	–
CCc1nc2ccccc2c(=O)n1CC1(O)CCN(C(=O)C2CC2)CC1.Cl	–	0.3648
CNC(=O)C1(N(C)CCc2ccccc2)Cc2ccccc2C1	–	52.85
CCCn1c(N2CCCCC2)nc2c(C)nn(C)c2c1=O	–	85.32
Fc1ccc(CN2CCCC2Cn2cccn2)c2ncccc12 (centres undefined)	–	4.2
CCCc1nc(NCCCn2ccnc2)c2c(n1)c(C)nn2CC	–	67.95
O=C(NC1CCNC1)C1CCC1 (centres undefined)	7.426	–
CCOC(=O)N1CCN(C(=O)c2onc(C)c2Cl)CC1	1.461	–
O=C(C(O)c1ccccc1)N(CCO)Cc1ccsc1 (centres undefined)	11.77	–
CC(C)c1nc(CN2CCCC3(CCNC3)C2)co1 (centres undefined)	-11.26	–
CCc1noc(CC)c1CNC(=O)Nc1ncnn1C	67.97	–
O=C(NCC1CCCO1)c1cnn2cccnc12 (centres undefined)	-4.539	–
CC(C)(CO)NCC(O)c1cccc(Cl)c1 (centres undefined)	48.83	–
Cn1ncc(C(=O)N2CCN(C(=O)c3ccco3)CC2)c1Cl	–	75.62
Cc1cnccc1NCCNC(=O)Cc1ccccn1	-14.36	–
Cc1ccc(-c2cc(C(=O)NCCN3CCOCC3)n[nH]2)s1	–	27.02
O=C(NCCN1CCOCC1)c1cc(-c2ccccc2Cl)[nH]n1	–	-1.617
CCN(CC)c1nc(C)cc(C(=O)Nc2cnn(CC)c2)n1	–	-30.04
N#CCC(=O)Nc1ccc(N2CCOCC2)cc1	-1.188	–

Structure (SMILES)	Percent Effect (50 µM) [%]	Percent Effect (10 µM) [%]
Cc1cc(C(=O)Nc2cnn(CC(F)(F)F)c2)nc(N2CCOCC2)n1	–	69.43
CN(Cc1ccc(F)c(F)c1)C(=O)C1CCOCC1	0.4539	–
CC(=O)N1CCN(c2nccn2C)CC1	15.57	–
CCC(C)(O)CCN (centres undefined)	17.18	–
CC(C)(C)OC(=O)NCCCOC1CCNCC1	10.6	–
CC(=O)c1ccc(OCC(O)CNC2CCCC2)cc1 (centres undefined)	6.61	–
O=C(NC1CCCSC1)N(CCO)C1CC1 (centres undefined)	98.6	–
Cc1ccoc1C(=O)NC1CCN(Cc2cccc3ccccc23)CC1	–	53.31
Cc1cc(NCCO)nc2ccccc12	-2.255	–
CCCNC(=O)CCn1nc(C)cc1C	59.42	–
Cc1c(-c2cc(C(F)(F)F)nc(N3CCC(N)CC3)n2)cnn1C	–	84.58
O=C(CN1CCCC(c2ccn[nH]2)C1)Nc1nc2c(s1)CCCC2 (centres undefined)	–	31.73
OCCNCCNCc1ccc(-c2ccccc2Cl)o1	33.01	–
Cc1nc(C2(O)CCCNCC2)sc1CCOc1ccc(Cl)cc1.Cl (centres undefined)	–	66.18
CN(Cc1ccccc1)C(=O)CN1CCCC(Cn2cncn2)C1 (centres undefined)	–	-36.27
O=C(c1ccc(Br)cn1)N1CCC(n2ccnn2)CC1	0.6699	–
CCn1nc(C)c2nnn(CC(=O)Nc3cccc(F)c3)c(=O)c21	–	-2.626
CCC(=O)N1CCN(c2ncnc3c(C)nn(C)c23)CC1	–	7.071
N#Cc1cccc(NC(=O)NC2CCS(=O)(=O)C2)c1 (centres undefined)	1.062	–
CC(=O)NCc1ccc(C(C)=O)s1	3.848	–
Cc1cc(C(=O)NCc2cccn2C)nn1C	–	1.66
Fc1ccc(NCC2CCC3(CC2)OCCO3)nc1	8.487	–
CC(C)(C)CCOc1cnccc1CN	14.78	–
CNC(=O)NC(=O)CCN1CCCCC1	-8.963	–

Structure (SMILES)	Percent Effect (50 µM) [%]	Percent Effect (10 µM) [%]
OC1(Cc2ccccn2)CCNCC1	-0.4203	–
O=C(COc1ccc2c(c1)CCCC2=O)NCc1ccco1	–	-0.7551
Cc1nc(C2(O)CCCNCC2)sc1CCOc1ccc(F)cc1.Cl (centres undefined)	–	11.11
Cc1nn(C)c(C)c1CN(C)C(=O)c1cc(C(F)(F)F)n(C)n1	–	12.73
CNCc1ccc(N(C)C)nc1	-20.16	–
Cc1c[nH]nc1C1CCN(C(=O)C2CCC2)CC1	–	14.73
Cc1ccc(CN(CCCn2ccnc2)Cc2c[nH]nc2C(C)(C)C)s1.O=C(O)CC(O)(CC(=O)O)C(=O)O	–	-5.969
O=C1COCC(Cc2ccccc2)N1 (centres undefined)	-23.94	–
O=C(CSCC(=O)NC1CC1)Nc1ccccc1	16.41	–
CS(=O)(=O)CCN1CCC(C(N)=O)CC1	50.58	–
COCCCOC1CN(C(=O)c2cc(F)ccc2C)C1	0.2477	–
CCCC(C(=O)OCC)S(N)(=O)=O (centres undefined)	-4.644	–
CCOc1ccccc1CNCC1CCN(CC(C)O)CC1 (centres undefined)	–	-9.723
CN(C)C(=O)CNC(CO)c1ccc(Cl)c(F)c1 (centres undefined)	52.18	–
NC(=O)C[C@@H](N)c1ccccc1Cl	50.18	–
CC(=O)N[C@H]1CCO[C@@H](c2cccc(NC(=O)c3cccc(F)c3)c2)C1	–	20.53
OC[C@@H]1CCCN1Cc1ccc(F)c2cccnc12	78.15	–
CC(C)CC1NCCCNC1=O (centres undefined)	0.1576	–
COc1ccc(C(=O)Nc2c(C(=O)N(C)C)nn(C)c2C)cc1	–	52.86
CCS(=O)(=O)c1cccc(CN)c1	21.69	–
Cc1nn(C)c(C)c1CC(=O)NCCc1ccccn1	-1.397	–
CCC(N)(CC)CNS(=O)(=O)c1ccc2c(c1)CCO2	-2.355	–
CC(=O)Nc1ccccc1CN	-1.882	–
CCc1n[nH]c(NC(=O)c2cc(C(C)=O)cs2)n1	-2.258	–

Structure (SMILES)	Percent Effect (50 µM) [%]	Percent Effect (10 µM) [%]
CC(C)CNC(=O)CSc1n[nH]c(-c2ccccn2)n1	52.47	–
OCc1nncn1-c1ccccc1	12.09	–
Cc1cc(CN2CCCC2)cc(Oc2ccc3c(c2)CC(CN)O3)c1 (centres undefined)	–	-8.923
Cc1nccn1CCNc1cc(C2CC(O)C2)ncn1 (centres undefined)	47.03	–
O=C(OCC(F)(F)F)c1cccnc1	-11.21	–
CN(C)C1CCN(C(=O)CN(C)S(C)(=O)=O)CC1	-9.436	–
c1ccc(Nc2nccs2)nc1	-28.74	–
N#Cc1c(Cl)nsc1NCc1cccnc1OC1CCCC1	–	78.06
COc1ccc(CNC(=O)C2=NN(c3ccc(C)cc3)C(=O)CN2)cc1	–	-0.9855
Cn1nc(C(=O)N2CCOCC2)c(Br)c1C(F)(F)F	24.28	–
O=C(CCN1C(=O)CCC1=O)OCCc1cccs1	-8.658	–
CCS(=O)(=O)Nc1ccc(C(=O)NC2CC2)cc1	-14.67	–
CC(=O)Nc1ncc(S(=O)(=O)Nc2ccc(F)cc2)s1	–	2.51
CCOc1ccc(S(=O)(=O)N(C)Cc2cnn(CC)c2)cc1	–	22.15
Cc1nnc(SCCNC(=O)CC2C=CS(=O)(=O)C2)s1 (centres undefined)	45.65	–
CCC(CC)NC(=O)CSc1nnc(N)n1C	-0.697	–
CSc1cccc(F)c1CN	2.771	–
COCc1nn(Cc2ccc(Cl)s2)c(=O)o1	–	11.6
Cc1cc(CN(C)C(=O)c2cnn(C)c2C)no1	-0.6579	–
NC1CCN(c2ccc(C(F)(F)F)cn2)CC1	7.702	–
CCCn1ccnc1CNC(=O)CCNS(C)(=O)=O	-5.274	–
CC(N)c1ccccc1N1CCOCC1 (centres undefined)	0.1688	–
CCN1CN=C(NS(=O)(=O)c2ccc(C)cc2)NC1	-65	–
CC(C)n1cc(S(=O)(=O)N2CCCCC2)cn1	–	1.913

Structure (SMILES)	Percent Effect (50 µM) [%]	Percent Effect (10 µM) [%]
COc1ccccc1SC(C)C(=O)N1CCNC1=O (centres undefined)	15.55	–
Cc1ccc(CNC(=O)C2(C)CCCCC(=O)N2)o1 (centres undefined)	14.66	–
CN1CCN(Cc2c(-c3ccco3)[nH]c3ncccc23)CC1	–	84.72
Cc1cccc(OCCCN2CCC(N(C)Cc3noc(C)n3)C2)c1 (centres undefined)	–	19.53
CCc1nc(NCCCn2cccn2)c2c(n1)c(C)nn2CC	–	14.75
CNC(=O)c1cccc(NC(C)C(=O)NCC(C)C)c1 (centres undefined)	-5.14	–
Cc1cc(NCCCOC(C)C)c2nncn2n1	–	73.87
Cc1nc(NCc2ccccn2)c2c(n1)c(C)nn2C	–	13.62
CC(C)n1cc(S(=O)(=O)N2CCSCC2)cn1	–	32.53
COCCC1(CN2CCCC(C(N)=O)C2)CCC1 (centres undefined)	-0.683	–
CCOCC(O)CN(C)Cc1cccc(C(N)=O)c1 (centres undefined)	-13.39	–
O=C(Nc1ccncc1)NC1CCN(c2ccccc2OC(F)F)C1 (centres undefined)	–	74.41
CCC(N)C(=O)N1CCN(c2ccncc2Cl)CC1 (centres undefined)	0.3763	–
CCOc1ccc2ccccc2c1CNCC1CCS(=O)(=O)C1.Cl (centres undefined)	–	-7.781
CCNC(=O)c1nnn(Cc2ccccc2)c1OC	–	-0.1195
Nc1ccnn1Cc1ccccn1	-24.54	–
CCn1ccnc1C1CCCN(CCC(N)=O)C1 (centres undefined)	24	–
NCc1ccc(-n2cc(Cl)cn2)cc1	-34.41	–
CC(=O)Nc1ccc(CN2CCCOC(C)C2)cc1 (centres undefined)	52.96	–
Cc1noc(C)c1C(=O)N(C)C1CCS(=O)(=O)C1 (centres undefined)	-15.63	–
O=C1CCOc2cc(O)c(F)cc21	-11.53	–
NS(=O)(=O)CCNC(=O)c1ccc(-c2cccs2)s1	1.485	–
CCCC(=O)N(C)C1CCN(C)CC1	4.372	–
